# Measurements from PubChem BioAssay (NCATS).
# Records with an inconclusive call do not appear. Where a call stands in place of a potency, no number is given. The source made the active and inactive calls. Calls come from the whole dose curve; as a rule, active = well fitted curve in the direction sought with a large enough effect; inconclusive = small, poorly fitted or top-dose-only effect, or another doubt; inactive = no such curve, though single readings can be large; an effect the other way counts as inactive or inconclusive.
# Columns and labels:
# [1] = qHTS for Inhibitors of Plasmodium falciparum (DD2) proliferation (AID 504314);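 note: parasite DNA measured by SYBR Green fluorescence after red cell lysis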
# Summary of the method: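 Erythrocytes infected with P. falciparum Dd2 (0.3% parasitemia, 2.5% hematocrit) exposed to compound 72 h at 37C, 5% CO2. Parasite DNA quantified by SYBR Green fluorescence after saponin/Triton lysis overnight; normalized to 0.29 uM artemisinin and DMSO.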
# [2] = qHTS for Inhibitors of Plasmodium falciparum (7G8) proliferation (AID 504316); note: nearly all actives have a fitted effect of over 65% in size; note: potency is the fitted concentration of half-maximal effect
# Summary of the method: (§1)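 Erythrocytes infected with P. falciparum line (0.3% parasitemia, 2.5% hematocrit final) incubated with compounds 72 h at 37 °C, 5% CO2; SYBR Green lysis buffer added, fluorescence read next day. Normalized to 0.29 uM artemisinin and DMSO.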
# [3] = qHTS for Inhibitors of Plasmodium falciparum (HB3) proliferation (AID 504318); note: nearly all actives have a fitted effect of over 60% in size; note: potency is the fitted concentration of half-maximal effect
# Summary of the method: as §1
# [4] = qHTS for Inhibitors of Plasmodium falciparum (CP250) proliferation (AID 504320)
# Summary of the method: as §1
Structure (SMILES),Potency [1],Potency [2],Potency [3],Potency [4]
CC(C)CN1C=C2C(=O)C(C)(OC(=O)CCc3ccccc3)C(=O)C=C2C=C1c1ccc(C#N)cc1 (configuration not stated),inactive,inactive,inactive,
COC/C=C/C1=CC2=CC(=O)C(C)(OC(=O)c3cnc4ccccc4n3)C(=O)C2=CN1CCOC (configuration not stated),inactive,inactive,inactive,inactive
CCOC(=O)CN1C(=O)N[C@@H](CCc2ccccc2)C(C(=O)OC)=C1C,inactive,inactive,inactive,inactive
COC(=O)CCCC1=CC2=C(c3ccccc3)C(=O)C(C)(OC(=O)C3CCCC3)C(=O)C2=CN1C1CCCC1 (configuration not stated),inactive,inactive,,
COc1ccc(-c2nc3c(c4c2C[C@H](c2ccccc2)OC4)CN(S(=O)(=O)c2c(C)noc2C)CC3)c(C)c1,inactive,1690 nM (active),2130 nM (active),
Cc1ccc(S(=O)(=O)N2CCc3nc(-c4ccccc4)c4c(c3C2)CO[C@@H](C)C4)cc1,inactive,inactive,inactive,
CC#CCN1c2ccccc2[C@]23C[C@@H](C(=O)OC)N(C(=O)c4cccs4)C2=NC(C(=O)OC)=C(C(=O)OC)[C@H]13,inactive,inactive,inactive,
C=CCN1c2ccccc2[C@]23C[C@@H](C(=O)OC)N(S(=O)(=O)c4ccc5c(c4)OCCN5C)C2=NC(C(=O)OC)=C(C(=O)OC)[C@H]13,inactive,1690 nM (active),,
CCN1C(=O)N(S(=O)(=O)c2ccc(C)cc2)[C@@H](c2ccccc2)C(C(=O)OC)=C1C,inactive,inactive,inactive,inactive
CC1(OC(=O)C2CCCC2)C(=O)C=C2C=C(c3ccsc3)N(c3ccccc3)C=C2C1=O (configuration not stated),inactive,inactive,inactive,inactive
